This note sets out measurements from PubChem BioAssay.

Activity calls are given as the source filed them.

In assay [1] the test system is Plasmodium falciparum Sir2 (PF13_0152, Sir2A). In words: Plasmodium falciparum Sir2A binding compounds – biochemical, small-molecule microarray, 635 nm fluorescence, primary screen (AID 1098).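 Further: score merges spot fluorescence intensity with its signal-to-noise ratio.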 The conditions noted are these: fluorescence 635 nm, higher = more signal.
Assay [2] in a line: probe aDKK1 binding to arrayed compounds – biochemical, biotinylated probe, 635/667 nm fluorescence, primary screen (AID 1099).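 Further: score merges 667nm spot fluorescence with signal to noise across triplicate slides; reference of the scale not given here.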 Conditions: small-molecule microarray, higher = more signal.
Assay [3] is described as follows: probe aCHRDL2 binding to arrayed compounds – biochemical, biotinylated probe, 635/667 nm fluorescence, primary screen (AID 1100). Conditions: small-molecule microarray, higher = more signal.
Assay [4] in a line: change in splice reporter luminescence, either direction, cell-based, HEK293, spliceosome inhibition project, primary screen (AID 1101).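 Further: HEK293 cells carrying a splicing-competent luciferase reporter gene; test concentration not given here.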 Conditions: HEK293 splicing luciferase reporter, 24 h, higher = more signal, called active from +8 up or from −8 down. A general note: A reporter such as luciferase makes a cellular process visible.
Assay [5] deals with Fibroblast growth factor 10 (Homo sapiens) (UniProt O15520). In words: compounds binding fibroblast growth factor 10 – biochemical, small-molecule microarray, 635 nm fluorescence, primary screen (AID 1102). The conditions noted are these: FGF10 binding, fluorescence 635 nm, higher = more signal.
The test system of assay [6] is glycogen synthase kinase-3 (GSK3A per assay name; protocol says GSK3B). In words: compounds binding glycogen synthase kinase-3 – biochemical, small-molecule microarray, 635 nm fluorescence, GSK3A, primary screen (AID 1103). Further: the record names both GSK3A and GSK3B. The conditions noted are these: fluorescence 635 nm, higher = more signal.
In assay [7] the target is Epidermal growth factor receptor (Homo sapiens) (UniProt P00533). In words: compounds binding epidermal growth factor receptor – biochemical, small-molecule microarray, 635 nm fluorescence, primary screen (AID 1104).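 Further: score merges 667 nm emission intensity with spot signal to noise over triplicate slides.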 The conditions noted are these: EGFR binding, higher = more signal.
In assay [8] the target is Follistatin-related protein 3 (Homo sapiens) (UniProt O95633). Briefly: compounds binding follistatin-related protein 3 – biochemical, small-molecule microarray, 635 nm fluorescence, primary screen (AID 1105).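 Further: score merges emission near 667 nm and signal to noise per printed spot across three slides.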 Conditions: FSTL3 binding, higher = more signal.
The target of assay [9] is Dickkopf-related protein 1 (Homo sapiens) (UniProt O94907). In words: small molecules binding DKK1 protein – biochemical, small-molecule microarray, 635 nm fluorescence scan, primary screen (AID 1106).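 Further: score merges emission near 667 nm with signal to noise over three replicate slides.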 Conditions: higher = more signal.
Assay [10] deals with Inhibin beta A chain (activin A). Briefly: small molecules binding activin A – biochemical, small-molecule microarray, 635 nm fluorescence scan, primary screen (AID 1107).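 Further: mouse activin A protein probed at 4.33 µg/mL on printed slides; score merges bound-protein fluorescence near 667 nm with spot signal-to-noise.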 The conditions noted are these: INHBA, higher = more signal.

Sequence of Fibroblast growth factor 10 (Homo sapiens) (O15520 whole entry, looked up): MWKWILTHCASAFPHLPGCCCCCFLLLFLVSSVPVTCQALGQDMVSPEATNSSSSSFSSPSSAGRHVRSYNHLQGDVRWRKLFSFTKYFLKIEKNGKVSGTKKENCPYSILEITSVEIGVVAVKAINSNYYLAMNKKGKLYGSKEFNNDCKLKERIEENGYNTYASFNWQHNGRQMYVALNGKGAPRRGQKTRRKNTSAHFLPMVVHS
Sequence of Dickkopf-related protein 1 (Homo sapiens) (O94907 whole entry, looked up): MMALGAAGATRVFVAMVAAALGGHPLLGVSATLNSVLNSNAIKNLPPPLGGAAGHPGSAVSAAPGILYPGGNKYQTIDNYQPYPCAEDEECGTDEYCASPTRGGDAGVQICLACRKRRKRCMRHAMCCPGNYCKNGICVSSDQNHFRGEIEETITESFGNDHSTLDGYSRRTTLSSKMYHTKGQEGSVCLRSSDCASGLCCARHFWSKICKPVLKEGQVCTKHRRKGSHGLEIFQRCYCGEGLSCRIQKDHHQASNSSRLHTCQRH
Sequence of Follistatin-related protein 3 (Homo sapiens) (O95633 whole entry, looked up): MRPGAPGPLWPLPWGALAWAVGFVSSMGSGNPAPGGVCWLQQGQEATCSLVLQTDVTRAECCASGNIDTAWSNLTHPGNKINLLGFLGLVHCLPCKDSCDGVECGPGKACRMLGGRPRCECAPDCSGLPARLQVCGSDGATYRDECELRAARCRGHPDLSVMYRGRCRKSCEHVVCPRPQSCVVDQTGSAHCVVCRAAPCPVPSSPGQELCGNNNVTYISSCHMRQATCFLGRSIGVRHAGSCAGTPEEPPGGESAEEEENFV
Sequence of Epidermal growth factor receptor (Homo sapiens) (P00533 whole entry, looked up): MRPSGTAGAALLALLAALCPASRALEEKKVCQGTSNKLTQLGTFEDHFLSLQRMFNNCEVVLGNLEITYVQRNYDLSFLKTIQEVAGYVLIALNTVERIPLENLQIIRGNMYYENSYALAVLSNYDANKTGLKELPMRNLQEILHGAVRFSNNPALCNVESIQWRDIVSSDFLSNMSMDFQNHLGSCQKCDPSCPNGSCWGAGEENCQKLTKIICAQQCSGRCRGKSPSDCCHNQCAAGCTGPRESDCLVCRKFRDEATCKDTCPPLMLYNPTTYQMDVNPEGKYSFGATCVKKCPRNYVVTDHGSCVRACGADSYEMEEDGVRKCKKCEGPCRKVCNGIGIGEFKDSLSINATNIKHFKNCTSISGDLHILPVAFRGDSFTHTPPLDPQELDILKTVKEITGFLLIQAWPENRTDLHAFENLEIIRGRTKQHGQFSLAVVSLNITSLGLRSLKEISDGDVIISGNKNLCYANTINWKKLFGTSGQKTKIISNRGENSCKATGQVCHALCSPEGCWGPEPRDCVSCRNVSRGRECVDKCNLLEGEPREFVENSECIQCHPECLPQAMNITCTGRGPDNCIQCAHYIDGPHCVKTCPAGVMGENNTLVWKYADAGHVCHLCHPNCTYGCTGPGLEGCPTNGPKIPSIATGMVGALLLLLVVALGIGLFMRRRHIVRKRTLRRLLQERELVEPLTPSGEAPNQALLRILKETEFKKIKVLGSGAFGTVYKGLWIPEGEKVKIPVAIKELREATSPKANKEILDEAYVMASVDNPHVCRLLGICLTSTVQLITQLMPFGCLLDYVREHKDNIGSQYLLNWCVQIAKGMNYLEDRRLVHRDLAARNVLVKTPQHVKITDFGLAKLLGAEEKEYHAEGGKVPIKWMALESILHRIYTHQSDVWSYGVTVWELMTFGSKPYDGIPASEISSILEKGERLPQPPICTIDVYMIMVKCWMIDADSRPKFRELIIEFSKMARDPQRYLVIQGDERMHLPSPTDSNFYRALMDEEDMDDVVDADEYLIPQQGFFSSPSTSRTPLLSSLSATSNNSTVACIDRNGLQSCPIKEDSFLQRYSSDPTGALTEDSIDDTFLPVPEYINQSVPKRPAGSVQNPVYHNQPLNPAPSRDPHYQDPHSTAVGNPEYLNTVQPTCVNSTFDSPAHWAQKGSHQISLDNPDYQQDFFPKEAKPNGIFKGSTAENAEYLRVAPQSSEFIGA

Consider `CCOC(=O)C1=CC[C@@H](c2ccc([N+](=O)[O-])cc2)N(S(=O)(=O)c2ccc(C)cc2)[C@H]1c1ccccc1`, for which the composite z-score stood at 0.992 in assay [1]; 0.291 in [2]; 0.304 in assay [3]; 1.21 in assay [5]; 0.154 in assay [6]; 0.764 in assay [7]. For the same compound, the composite z-score in assay [8] was 1.26; in assay [9], 0.293; in [10] it was 0.521. For the same compound, in [4], the z-score is -0.8 (inactive).
`O=C1O[C@@H](c2ccccc2)[C@@H](c2ccccc2)N2[C@@H](c3ccc(O)cc3)[C@]3(C(=O)Nc4ccc(C#CC5=CCCCC5)cc43)[C@@H](C(=O)N3CCN(c4ncccn4)CC3)[C@H]12`: the composite z-score in assay [1] is 1.59; in [2] it was -0.446; in assay [3], -0.0675; in assay [5] it was 1.33; in assay [6], 1.28; in [7], 0.383. The composite z-score in assay [8] is 0.872; in assay [9], 0.283; in assay [10], -0.0915. Besides, the z-score in [4] is -0.339 (inactive).
In the case of `Cc1ccc(S[C@]2(C(=O)NCCN3CCOCC3)CC(=O)N(Cc3ccccc3C(F)(F)F)[C@@H]2c2ccc(CO)cc2I)cc1`, the composite z-score in assay [1] was 1.3; in assay [2] it was -0.102; in assay [3], 0.93; in assay [5], -0.973; in assay [6] it was -0.728; in assay [7], -0.842. The composite z-score in assay [8] is -1.13; in [9] it was -1.15; in assay [10], 0.446. Also, the z-score in [4] was -1.55 (inactive).
For `C[C@H]1ON(c2ccc(C(=O)OC(C)(C)C)cc2)[C@@H](c2ccc(O)cc2)[C@@H]1C(=O)N1C(=O)OC[C@@H]1c1ccccc1`, the composite z-score is 1.12 in [1]; -0.0999 in assay [2]; -0.232 in assay [3]; 0.994 in assay [5]; 1.28 in assay [6]; 0.554 in assay [7]. Further, the composite z-score in assay [8] was 1.16; in assay [9], 0.624; in assay [10], -0.0428. Further, in assay [4], the z-score is 0.242 (inactive).
As to `O=C1C2C=CC(C(O)c3cc(C(F)(F)F)cc(C(F)(F)F)c3)N(Nc3ccc([N+](=O)[O-])cc3)C2C(=O)N1c1ccccc1` (stereo not given), the composite z-score in [1] stood at 0.905; in assay [2], 0.359; in assay [3], 0.499; in [5], 0.902; in assay [6], 1.34; in assay [7] it was 0.437. The composite z-score in assay [8] is 1.39; in [9], -0.246; in [10], -0.0083. For the same compound, the z-score in assay [4] was 0.765 (inactive).
Regarding `CN1C(=O)C2C=CC(C(O)C3CCCCC3)N(N3CCCCC3)C2C1=O` (stereo not given), the composite z-score in assay [1] came to 1.15; in [2], 0.429; in [3] it was 0.833; in assay [5], 1.06; in assay [6], 0.675; in assay [7] it was 0.442. In addition, the composite z-score in assay [8] amounted to 1.45; in assay [9], 0.379; in assay [10], 0.776. The z-score in assay [4] is 1.77 (inactive).
Consider `COc1ccc([Si](C)(C)[C@@H]2[C@@H](CCn3cc([C@H](O)c4ccccc4)nn3)O[C@]3(C(=O)N(Cc4ccc(N5CCOC5=O)cc4)c4ccccc43)[C@H]2C)cc1`, for which the composite z-score is 0.972 in assay [1]; -0.168 in assay [2]; -0.528 in assay [3]; 0.953 in assay [5]; 0.426 in [6]; 0.664 in assay [7]. The composite z-score in assay [8] turned out to be 1.02; in [9] it was 0.757; in assay [10] it was 0.504. In [4], the z-score is -0.242 (inactive).
Consider `CCCN1C(=O)[C@]2(Cc3ccccc3)N=C(c3ccc(OCCCO)cc3)O[C@@H]2c2ccccc21`, for which the composite z-score came out at 1.25 in [1]; 0.206 in [2]; 0.41 in assay [3]; 1.24 in assay [5]; 1.32 in [6]; 0.642 in assay [7]. In addition, the composite z-score is 0.928 in assay [8], 0.223 in assay [9] and 0.808 in assay [10]. For the same compound, the z-score in [4] is -1.41 (inactive).
`CC(C)CNC(=O)[C@@]1(c2ccc([N+](=O)[O-])cc2)CC(=O)N(C2CCCCC2)[C@@H]1c1ccc(CO)cc1I`: the composite z-score in [1] was 1.67; in [2], 0.349; in assay [3], 0.641; in [5] it was 0.489; in [6], -0.198; in assay [7], -0.519. Also, the composite z-score in [8] was -0.16; in assay [9], -0.477; in assay [10], 0.138. Besides, the z-score in assay [4] is -0.721 (inactive).
Take `CN(C)CCCNC(=O)[C@@H]1c2ccccc2C(=O)N(Cc2ccc(OC(F)(F)F)cc2)[C@H]1c1ccc(CO)cc1`: the composite z-score in assay [1] is 1.33; in [2] it was -0.115; in [3], 0.56; in assay [5] it was 0.0228; in [6], 0.887; in [7], -0.617. The composite z-score was found to be 0.351 in assay [8], 0.0558 in assay [9] and 0.561 in assay [10]. Further, in assay [4], the z-score was 0.0681 (inactive).
Take `COC1(C)CN(Cc2ccccc2Br)[C@H](/C=C/c2ccccc2)[C@H](Cc2ccccc2)O1` (stereo not given in full): the composite z-score in assay [1] was -0.525; in assay [2], -0.383; in assay [3], -0.0981; in assay [5] it was -0.258; in assay [6] it was -0.629; in assay [7], -0.383. The values for the composite z-score in [8], in assay [9] and in assay [10] were -0.478, -1.04 and -0.19, respectively. The z-score in assay [4] is -0.792 (inactive).
In the case of `COc1ccc([Si](C)(C)[C@@H]2[C@@H](CC(=O)N3CCC[C@H]3CO)O[C@]3(C(=O)N(Cc4ccc(N5C(=O)c6cccc7cccc5c67)cc4)c4ccccc43)[C@H]2C)cc1`, the composite z-score was 1.56 in assay [1]; -0.184 in [2]; -0.2 in assay [3]; 1.38 in assay [5]; 1.29 in [6]; 0.564 in assay [7]. Further, the figures for the composite z-score in assay [8], in assay [9] and in [10] were 1.06, 0.587 and 0.231, respectively. Besides, in assay [4], the z-score was -1.11 (inactive).
On to `COc1cc(CO)cc(I)c1O[C@H]1C=C(C(=O)NCCO)C[C@@H](NCc2ccccc2F)[C@@H]1O`, for which the composite z-score in [1] is 0.947; in assay [2], -0.28; in [3], -0.18; in assay [5] it was 1.06; in [6], 0.417; in [7] it was 0.152. The composite z-score was determined as 0.638 in [8], 0.239 in assay [9] and 0.0253 in assay [10]. Moreover, the z-score in [4] was -0.977 (inactive).
For `CC(C)C(O)C1C=CC2C(=O)N(C)C(=O)C2N1Nc1ccccc1` (stereo not given), the composite z-score in [1] was 0.778; in [2] it was 1.36; in [3], 0.598; in assay [5], 0.943; in assay [6] it was 0.686; in assay [7], -0.0756. Further, the composite z-score in [8] was determined as 0.439; in [9], 0.4; in [10], 0.742. In assay [4], the z-score was 1.01 (inactive).
